Assay [1] can be described thus: ATG_M_61_CIS: Attagene CIS-FACTORIAL HepG2 Assay for M61 Transcription Factor (Internal Marker) (AID 2282937). The note with it: HepG2 Attagene CIS-FACTORIAL M61 internal marker reporter; actives raise or lower the signal. In short, it runs like this: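 Fluorescence from labelled cDNA fragments, separated by capillary electrophoresis, quantifies reporter induction. HepG2 cells bearing transiently transfected cis-promoter MRTUs were incubated with test chemical for 24 h; DMSO defined baseline for gain/loss fitting.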

Assay [2] can be described thus: ATG_EGR_CIS: Attagene CIS-FACTORIAL HepG2 Assay for human Early Growth Response 1 (EGR1) (AID 2282938). The note with it: HepG2 Attagene CIS-FACTORIAL EGR reporter mRNA; actives raise or lower the signal. In a few lines:
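Cell-based multiplex transcription assay: HepG2 carrying transfected cis-element reporter units, 24 h chemical treatment. Fluorescence from capillary electrophoresis of RT-PCR products gives mRNA levels; fitting is bidirectional relative to DMSO.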

A short description of assay [3]: ATG_M_19_CIS: Attagene CIS-FACTORIAL HepG2 Assay for M19 Transcription Factor (Internal Marker) (AID 2282939). The note with it: HepG2 Attagene CIS-FACTORIAL M19 internal marker reporter; actives raise or lower the signal. In a few lines: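 Signals come from fluorescence of labelled reporter-specific PCR fragments resolved by capillary electrophoresis, following 24 h treatment of HepG2 cells transfected with cis-promoter reporter units; activity was fitted in both directions relative to DMSO.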

Assay [4] in a line: ATG_ERE_CIS: Attagene CIS-FACTORIAL HepG2 Assay for Estrogen Response Element (ERE) (AID 2282940). The note with it: HepG2 ERE cis-reporter, Attagene RNA transcript; actives raise or lower the signal. In a few lines: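 Fluorescence of capillary-separated, FAM-labelled reporter cDNA fragments indicates reporter mRNA levels in HepG2 cells exposed to chemicals for 24 h. Transient transfection with cis-regulated units; data fitted in both directions against DMSO.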

Assay [5] deals with Hepatocyte nuclear factor 3-beta (Homo sapiens) (UniProt Q9Y261). In words: ATG_FoxA2_CIS: Attagene CIS-FACTORIAL HepG2 Assay for human Forkhead box A2 (FOXA2) (AID 2282942). The note with it: HepG2 cis-reporter transcription factor activity, 24 h; actives raise or lower the signal. In a few lines: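 In transiently transfected human HepG2 cells, promoter-driven reporter mRNA levels after 24 h chemical exposure are determined via RT-PCR with capillary electrophoresis. DMSO serves as baseline for bidirectional fitting.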

The nature of assay [6]: ATG_FoxO_CIS: Attagene CIS-FACTORIAL HepG2 Assay for human Forkhead box O (FoxO) (AID 2282943). Conditions: HepG2 Attagene cis-reporter, FoxO element, mRNA; actives raise or lower the signal. In a few lines:
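Read-out: fluorescence of 6-FAM-labelled reporter cDNA fragments resolved by capillary electrophoresis. Transiently transfected HepG2 cells were dosed for 24 h; activity fitted in both directions relative to DMSO controls.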

Assay [7] can be described thus: ATG_GATA_CIS: Attagene CIS-FACTORIAL HepG2 Assay for human GATA Binding Protein (AID 2282944). The note with it: HepG2 GATA cis-element reporter, Attagene multiplex mRNA; actives raise or lower the signal. In a few lines:
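After transfecting HepG2 cells with multiple cis-regulated reporter units, chemicals are dosed for 24 h; isolated RNA undergoes RT-PCR and fluorescent labeling before capillary electrophoresis, with activity expressed against DMSO.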

A short description of assay [8]: ATG_GLI_CIS: Attagene CIS-FACTORIAL HepG2 Assay for human Zinc Finger Protein GLI1 (AID 2282945). Conditions: HepG2, Attagene cis-factorial reporter mRNA, GLI element; actives raise or lower the signal. In short, it runs like this: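 Transiently transfected HepG2 cells report endogenous transcription factor activity via cis-element-driven reporter units. After 24 h compound exposure, reporter mRNA was measured by RT-PCR with capillary electrophoresis; bidirectional fitting against DMSO baseline.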

Assay [9] addresses Bile acid receptor (Homo sapiens) (UniProt Q96RI1). Description: ATG_IR1_CIS: Attagene CIS-FACTORIAL HepG2 Assay for human Nuclear Receptor Subfamily 1 Group H Member 4 (NR1H4), IR1 submotif (AID 2282946). Conditions: IR1 reporter transcription, actives raise or lower the signal. In short, it runs like this:
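HepG2 cells transiently transfected with multiple cis-promoter-driven reporter units to measure endogenous transcription factor activity; 24 h exposure. Reporter mRNA read by RT-PCR, FAM labelling, HpaI digestion and capillary electrophoresis. Bidirectional fit versus DMSO.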

Assay [10] can be described thus: ATG_ISRE_CIS: Attagene CIS-FACTORIAL HepG2 Assay for human Interferon Regulatory Factor 1 (IRF1) binding to an Interferon-Stimulated Response Element (ISRE) (AID 2282948). Conditions: HepG2 ISRE cis-reporter (Attagene), mRNA transcription readout; actives raise or lower the signal. In a few lines:
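HepG2 cells transiently transfected with multiplexed cis-promoter reporter units; after 24 h compound exposure, reporter mRNA quantified by RT-PCR, FAM labelling, HpaI digestion and capillary electrophoresis. Bidirectional fit versus DMSO baseline.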

A short description of assay [11]: ATG_M_32_CIS: Attagene CIS-FACTORIAL HepG2 Assay for M32 Transcription Factor (Internal Marker) (AID 2282949).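 Note: background control marker of the multiplexed CIS panel rather than a real target.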 Conditions: HepG2 Attagene cis-factorial M32 reporter, mRNA; actives raise or lower the signal. In short, it runs like this:
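HepG2 cells transiently transfected with multiplexed cis-regulated reporter units, dosed 24 h. Reporter mRNA quantified by RT-PCR, 6-FAM labelling, HpaI digestion and capillary electrophoresis; bidirectional fit vs DMSO.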

Assay [12] can be described thus: ATG_M_06_CIS: Attagene CIS-FACTORIAL HepG2 Assay for M06 Transcription Factor (Internal Marker) (AID 2282950). Conditions: HepG2 Attagene CIS-FACTORIAL M06 internal marker reporter; actives raise or lower the signal. In a few lines:
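HepG2 liver cells, 24 h exposure. Reporter transcripts from transfected cis-element constructs quantified by RT-PCR/capillary electrophoresis fluorescence. Bidirectional curve fit against DMSO.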

In assay [13] the target is Hypoxia-inducible factor 1-alpha (Homo sapiens) (UniProt Q16665). Description: ATG_HIF1a_CIS: Attagene CIS-FACTORIAL HepG2 Assay for human Hypoxia Inducible Factor 1 (HIF1A) (AID 2282951). The note with it: HepG2 Attagene cis-factorial HIF1a reporter transcription; actives raise or lower the signal. In a few lines: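 In this multiplexed cell assay, HepG2 cells bearing transfected cis reporters are dosed for 24 h and reporter mRNA is read by RT-PCR plus capillary electrophoresis; signal increases and decreases are both scored against DMSO.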

Assay [14] concerns the target Hepatocyte nuclear factor 6 (Homo sapiens) (UniProt Q9UBC0). In words: ATG_HNF6_CIS: Attagene CIS-FACTORIAL HepG2 Assay for human Hepatocyte Nuclear Factor 6 (HNF6) (AID 2282952). Conditions: HepG2 Attagene cis-factorial HNF6 reporter transcription; actives raise or lower the signal. In short, it runs like this:
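Multiplexed mRNA reporter assay in transfected HepG2; 24 h dosing; RT-PCR plus capillary electrophoresis fluorescence; DMSO-referenced bidirectional curve fitting.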

For assay [15], the target named is Heat shock factor protein 1 (Homo sapiens) (UniProt Q00613). In words: ATG_HSE_CIS: Attagene CIS-FACTORIAL HepG2 Assay for human Heat Shock Transcription Factor 1 (HSE) (AID 2282953). Conditions: HepG2 HSE cis-reporter, Attagene RNA transcription; actives raise or lower the signal. In short, it runs like this:
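Endogenous transcription factor activity captured via cis-promoter reporter units transfected into HepG2; treatment lasted 24 h. Fluorescence intensity of reporter fragments analysed with bidirectional curve fitting, DMSO baseline.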

Assay [16] can be described thus: ATG_MRE_CIS: Attagene CIS-FACTORIAL HepG2 Assay for human Metal Responsive Element (MRE) (AID 2282954). The note with it: HepG2 MRE cis-reporter transcription, Attagene multiplex; actives raise or lower the signal. In a few lines: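 HepG2 cells transiently transfected with cis-element-driven reporter units; mRNA measured 24 h after dosing. Reporter transcripts quantified by RT-PCR, FAM labelling, HpaI digestion and capillary electrophoresis; bidirectional fit versus DMSO.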

The target of assay [17] is Paired box protein Pax-6 (Homo sapiens) (UniProt P26367). Description: ATG_Pax6_CIS: Attagene CIS-FACTORIAL HepG2 Assay for human Paired Box 6 (PAX6) (AID 2282956). Conditions: HepG2 CIS-FACTORIAL PAX6 reporter transcription, RNA readout; actives raise or lower the signal. In short, it runs like this: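 HepG2 cells transiently transfected with multiplexed cis-promoter reporter units (endogenous TF activity) were dosed for 24 h. Reporter mRNA was quantified by RT-PCR, 6-FAM labeling, HpaI digestion and capillary electrophoresis; bidirectional fitting versus DMSO baseline.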

Assay [18] can be described thus: ATG_PBREM_CIS: Attagene CIS-FACTORIAL HepG2 Assay for human Phenobarbital-responsive Enhancer Module (PBREM) (AID 2282955). The note with it: HepG2 PBREM cis-reporter, Attagene multiplexed transcription; actives raise or lower the signal. In a few lines:
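After a 24 h incubation with test chemical, transfected HepG2 cells yield total RNA; reporter-specific RT-PCR products are fluorescently labelled, HpaI-digested and resolved by capillary electrophoresis against ROX size standards.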

Assay [19] is described as follows: ATG_GRE_CIS: Attagene CIS-FACTORIAL HepG2 Assay for human Glucocorticoid Response Elements (GRE) (AID 2282947). The note with it: HepG2 GRE cis-reporter, Attagene multiplex mRNA; actives raise or lower the signal. In short, it runs like this: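 Transiently transfected HepG2 cells carrying GRE cis-reporter units (endogenous TF activity) dosed 24 h; reporter mRNA quantified by RT-PCR, 6-FAM labelling, HpaI digestion and capillary electrophoresis. Bidirectional fit versus DMSO baseline.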

A short description of assay [20]: ATG_Ets_CIS: Attagene CIS-FACTORIAL HepG2 Assay for human Erythroblast Transformation Specific (ETS) (AID 2282941). Conditions: HepG2 ETS cis-reporter transcription, actives raise or lower the signal. In a few lines: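 HepG2 cells transiently transfected with cis-promoter reporter transcription units were dosed for 24 h; reporter mRNA was measured by RT-PCR, 6-FAM primer extension, HpaI digestion and capillary electrophoresis, with bidirectional fitting against DMSO baseline.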

The structures appear in SMILES notation. Active and inactive are the calls of the source. Rule for the calls: active = hit-call score of the fitted dose curve at least 0.9, where 1 is the maximum; inactive = score below 0.9.

Chain of Bile acid receptor (Homo sapiens) (Q96RI1 whole entry, looked up): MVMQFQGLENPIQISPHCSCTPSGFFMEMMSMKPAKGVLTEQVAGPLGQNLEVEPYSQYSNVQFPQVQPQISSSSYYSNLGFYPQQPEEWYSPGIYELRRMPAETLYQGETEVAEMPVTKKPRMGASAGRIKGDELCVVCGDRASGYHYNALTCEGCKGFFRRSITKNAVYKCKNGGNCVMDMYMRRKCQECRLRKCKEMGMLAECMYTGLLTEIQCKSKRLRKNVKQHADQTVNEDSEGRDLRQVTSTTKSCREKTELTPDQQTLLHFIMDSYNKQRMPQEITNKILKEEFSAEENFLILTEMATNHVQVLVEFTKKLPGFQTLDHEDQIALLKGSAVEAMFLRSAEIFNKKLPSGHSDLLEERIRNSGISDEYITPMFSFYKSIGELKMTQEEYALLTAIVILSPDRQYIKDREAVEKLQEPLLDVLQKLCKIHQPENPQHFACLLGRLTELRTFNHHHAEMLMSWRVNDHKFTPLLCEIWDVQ
Chain of Paired box protein Pax-6 (Homo sapiens) (P26367 whole entry, looked up): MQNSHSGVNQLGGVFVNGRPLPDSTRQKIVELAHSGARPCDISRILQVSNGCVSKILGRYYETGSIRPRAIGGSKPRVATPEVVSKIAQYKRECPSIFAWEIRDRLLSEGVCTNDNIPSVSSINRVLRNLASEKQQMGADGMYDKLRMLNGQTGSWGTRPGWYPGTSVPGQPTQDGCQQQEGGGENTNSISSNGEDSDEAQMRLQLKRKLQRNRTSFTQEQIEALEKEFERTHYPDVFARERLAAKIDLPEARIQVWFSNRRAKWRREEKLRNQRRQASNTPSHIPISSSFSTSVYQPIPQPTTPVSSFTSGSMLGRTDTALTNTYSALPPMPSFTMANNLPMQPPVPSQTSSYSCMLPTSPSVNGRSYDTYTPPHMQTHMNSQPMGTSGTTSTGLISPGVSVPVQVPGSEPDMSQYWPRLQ
Chain of Hepatocyte nuclear factor 3-beta (Homo sapiens) (Q9Y261 whole entry, looked up): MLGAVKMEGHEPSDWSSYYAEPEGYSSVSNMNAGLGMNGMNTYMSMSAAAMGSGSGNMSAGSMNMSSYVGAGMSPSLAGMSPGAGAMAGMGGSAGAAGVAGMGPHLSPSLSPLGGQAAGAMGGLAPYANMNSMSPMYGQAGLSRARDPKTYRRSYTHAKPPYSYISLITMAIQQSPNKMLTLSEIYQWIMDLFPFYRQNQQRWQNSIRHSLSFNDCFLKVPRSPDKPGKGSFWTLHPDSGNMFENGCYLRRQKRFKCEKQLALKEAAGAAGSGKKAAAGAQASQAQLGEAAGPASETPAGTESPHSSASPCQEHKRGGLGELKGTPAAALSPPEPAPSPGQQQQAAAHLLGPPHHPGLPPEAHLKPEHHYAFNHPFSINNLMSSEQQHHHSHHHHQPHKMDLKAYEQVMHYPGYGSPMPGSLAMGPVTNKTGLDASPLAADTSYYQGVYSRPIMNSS
Chain of Hepatocyte nuclear factor 6 (Homo sapiens) (Q9UBC0 whole entry, looked up): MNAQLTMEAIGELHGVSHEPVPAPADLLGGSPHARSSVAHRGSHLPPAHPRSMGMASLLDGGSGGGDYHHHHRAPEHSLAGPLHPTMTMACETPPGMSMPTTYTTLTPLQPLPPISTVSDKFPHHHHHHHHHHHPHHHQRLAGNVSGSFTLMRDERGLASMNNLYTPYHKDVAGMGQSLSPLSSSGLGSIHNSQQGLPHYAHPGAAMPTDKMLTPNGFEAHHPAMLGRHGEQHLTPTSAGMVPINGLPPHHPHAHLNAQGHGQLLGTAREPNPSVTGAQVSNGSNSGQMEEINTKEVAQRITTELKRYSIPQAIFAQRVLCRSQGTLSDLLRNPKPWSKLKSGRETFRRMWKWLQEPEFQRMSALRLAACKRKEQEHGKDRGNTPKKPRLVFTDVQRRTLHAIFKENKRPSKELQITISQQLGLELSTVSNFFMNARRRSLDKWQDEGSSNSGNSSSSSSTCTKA
Chain of Hypoxia-inducible factor 1-alpha (Homo sapiens) (Q16665 whole entry, looked up): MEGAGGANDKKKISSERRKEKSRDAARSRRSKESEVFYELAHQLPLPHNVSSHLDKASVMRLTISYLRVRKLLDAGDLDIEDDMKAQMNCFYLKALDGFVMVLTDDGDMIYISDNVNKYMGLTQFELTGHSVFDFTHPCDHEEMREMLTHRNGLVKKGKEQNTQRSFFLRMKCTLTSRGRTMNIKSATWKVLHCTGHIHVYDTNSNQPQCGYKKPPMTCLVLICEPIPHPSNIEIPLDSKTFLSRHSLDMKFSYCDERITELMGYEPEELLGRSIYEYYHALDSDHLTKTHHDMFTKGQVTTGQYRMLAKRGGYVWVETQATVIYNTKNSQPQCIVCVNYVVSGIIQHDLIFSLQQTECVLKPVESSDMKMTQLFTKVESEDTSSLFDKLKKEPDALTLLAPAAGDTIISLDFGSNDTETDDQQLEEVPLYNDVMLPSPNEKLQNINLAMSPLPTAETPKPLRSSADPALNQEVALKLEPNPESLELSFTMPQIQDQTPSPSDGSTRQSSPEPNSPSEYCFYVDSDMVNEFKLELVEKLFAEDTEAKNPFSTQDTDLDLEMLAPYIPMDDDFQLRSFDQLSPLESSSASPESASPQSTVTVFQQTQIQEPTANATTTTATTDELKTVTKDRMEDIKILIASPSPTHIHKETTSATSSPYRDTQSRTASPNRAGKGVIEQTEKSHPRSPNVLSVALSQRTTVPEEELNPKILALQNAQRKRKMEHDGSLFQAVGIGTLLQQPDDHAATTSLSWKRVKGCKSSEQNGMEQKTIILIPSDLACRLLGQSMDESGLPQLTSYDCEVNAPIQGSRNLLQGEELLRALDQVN
Chain of Heat shock factor protein 1 (Homo sapiens) (Q00613 whole entry, looked up, the tested form may be a part): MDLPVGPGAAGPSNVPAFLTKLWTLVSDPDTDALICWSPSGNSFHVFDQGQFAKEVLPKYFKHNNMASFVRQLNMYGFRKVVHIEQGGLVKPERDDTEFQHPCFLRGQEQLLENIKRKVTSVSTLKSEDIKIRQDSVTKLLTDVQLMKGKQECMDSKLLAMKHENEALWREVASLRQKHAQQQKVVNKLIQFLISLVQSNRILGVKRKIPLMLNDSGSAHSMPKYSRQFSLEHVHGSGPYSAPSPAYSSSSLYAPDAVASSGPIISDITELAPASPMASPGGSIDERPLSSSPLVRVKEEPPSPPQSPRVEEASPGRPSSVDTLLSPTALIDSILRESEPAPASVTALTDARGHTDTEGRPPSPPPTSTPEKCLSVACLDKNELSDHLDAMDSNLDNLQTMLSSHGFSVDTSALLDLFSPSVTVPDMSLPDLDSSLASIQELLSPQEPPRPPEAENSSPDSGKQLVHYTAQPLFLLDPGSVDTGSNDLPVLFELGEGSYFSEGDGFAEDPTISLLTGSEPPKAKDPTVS

A word on the AC50: it is the concentration giving half of the maximal activity seen. For the molecule `c1ccc(-c2cccc(-c3ccccc3)c2)cc1`, the call in [1], in assay [2], in [3], in assay [5], in [6] and in [7] was inactive. The molecule was called inactive in assay [8], in [9], in [10], in assay [11], in [12] and in assay [13]. In addition, the result in assay [14], in assay [15], in assay [16] and in assay [17] was inactive. Further, the AC50 in [4] is 26.4 µM (active).
Consider `Cc1cc(Cl)ccc1OC(C)C(=O)O` (centres undefined), for which the molecule was called inactive in assay [1], in assay [2], in assay [3], in assay [4], in assay [5] and in [6]. Also, the molecule was called inactive in [7], in assay [8], in assay [10], in assay [12], in [13] and in assay [14]. Besides, the molecule was classed as inactive in [15], in assay [16], in [18] and in assay [17].
`CCOCn1c(-c2ccc(Cl)cc2)c(C#N)c(Br)c1C(F)(F)F`: the molecule was classed as inactive in [1], in [3], in [4], in assay [5], in assay [6] and in [7]. Also, the molecule was called inactive in assay [12], in [13] and in assay [18]. Moreover, the AC50 in assay [2] is 1.83 µM (active); in [8] it was 157 µM (active); in assay [9], 38.3 µM (active); in assay [19] it was 38.1 µM (active); in assay [14] it was 184 µM (active); in assay [15], 53.2 µM (active). In addition, the AC50 in [16] was 34.7 µM (active); in [17] it was 2.77 µM (active).
On to `COP(=S)(OC)Oc1cc(Cl)c(I)cc1Cl`, for which the outcome in assay [1], in [3], in assay [5], in assay [8], in assay [9] and in assay [11] was inactive. Besides, the outcome in assay [12] and in [18] was inactive. For the same molecule, the AC50 in [2] was 41.3 µM (active); in assay [20] it was 39.9 µM (active); in [6] it was 41.8 µM (active); in assay [7] it was 46.2 µM (active); in assay [19] it was 58.1 µM (active); in assay [10] it was 48.7 µM (active). For the same molecule, the AC50 in [13] is 33.4 µM (active); in [14] it was 27.2 µM (active); in assay [15] it was 62.1 µM (active); in assay [16] it was 37.5 µM (active); in assay [17] it was 33.4 µM (active).
